Screening results as filed in PubChem BioAssay.
This is a sample that favours compounds with a hit; in the whole collection about 19% have one here.
KB-3-1 tox – qHTS assay for MDR1-selective chemotherapeutics: Primary screen using the parental adenocarcinoma cell KB-3-1; 1.4% of 400,000 active; AID 1347075, 2019; KB-3-1 viability, CellTiter-Glo ATP luminescence, 72 h; Potency, µM (top dose mostly 46.1 µM), hits mostly cytotoxic; also: nearly all actives have a fitted effect of over 60% in size
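KB-3-1 cells, DMEM (no phenol red) + 10% FBS; compound by pin transfer, 72 h, 37 °C. Readout: CellTiter-Glo luminescence after 10 min. Data normalized, curve-fitted.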
TDP1 cell CPT – qHTS for Inhibitors of human tyrosyl-DNA phosphodiesterase 1 (TDP1): qHTS in cells in presence of CPT; chicken DT40 Tdp1-/-;hTDP1 cells + 20 nM CPT, ATP luminescence, 48 h; 12% of 420,000 active; Potency, µM (highest dose often 46.2 µM), for the others: at the highest dose activity change, negative = growth inhibition, usual class: inhibitors; also: nearly all actives have a fitted effect of over 55% in size
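Chicken DT40 Tdp1-/- cells complemented with human TDP1, 400 cells/well, exposed to compounds plus 20 nM camptothecin for at least 48 h at 37 C; viability read as ATP content by CellTiter-Glo luminescence.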
KB-V1 MDR tox – qHTS assay for MDR1-selective chemotherapeutics: Primary screen using the drug-selected MDR subline cells KB-V1; Potency, µM (series often up to 46.1 µM), most hits filed as cytotoxic; 3.4% of 400,000 active; KB-V1 MDR cells viability, CellTiter-Glo, 72 h; also: nearly all actives have a fitted effect of over 60% in size
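Potencies derive from concentration-effect curves fitted to normalized luminescence (CellTiter-Glo) of KB-V1 cells treated for 72 h at 37 degrees C in phenol-red-free DMEM containing 10% FBS.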
HT1080 IDH1KD tx – qHTS for induction of synthetic lethality in tumor cells producing 2HG: qHTS for the HT-1080-IDH1KD cell line; 2% of 360,000 active; HT-1080 IDH1 knockdown viability, ATP luminescence, 48 h; AID 686971, 2013; Potency, µM (doses to about 46.1 µM), inactives show at the top dose activity, negative = toxicity, hits mostly cytotoxic;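 also: 0% = DMSO wells and -100% = cell-free medium wells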
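Assay cells: HT-1080 with IDH1 knockdown, 750 per well, RPMI/5% FBS. Exposure: 48 h at 37 °C following 2 h pre-incubation. Read: CellTiter-Glo luminescence; fitted concentration-response, curve class assigned.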
DT40 TDP1 no CPT – qHTS for Inhibitors of human tyrosyl-DNA phosphodiesterase 1 (TDP1): qHTS in cells in absence of CPT | DT40 Tdp1-/- hTDP1 cells, no CPT, ATP luminescence, 48 h | Potency, µM (titrated, usually from 46.2 µM), without a hit: at the highest dose activity change, negative = growth inhibition, usual class: inhibitors | 15% of 420,000 active; also: nearly all actives have a fitted effect of over 55% in size
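Luminescent ATP content (CellTiter-Glo) served as the growth readout. Knockout chicken DT40 cells expressing human TDP1 were exposed to compounds without camptothecin for a minimum 48 hr at 37 °C.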
HT1080NT lethal – qHTS for induction of synthetic lethality in tumor cells producing 2HG: qHTS for the HT-1080-NT fibrosarcoma cell line. HT-1080-NT fibrosarcoma viability, CellTiter-Glo ATP luminescence, 48 h. Potency, µM (doses to about 46.1 µM), without a hit: at the highest dose activity, negative = less viability, actives largely listed as cytotoxic. 1.6% of 360,000 active. AID 686970, 2013;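 also: NT is the 2HG producing partner of a matched IDH1 knockdown line; 0% = DMSO-treated cells and -100% = media-only wells without cells; nearly all actives have a fitted effect of over 55% in size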
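HT-1080-NT; 750 cells/well; 5% FBS RPMI; 48 h compound, 37 degrees C; CellTiter-Glo luminescence; curve fitting and curve-class assignment.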
The depositor's hits bear a star; i = inactive; ? = inconclusive; · = no result given; ! = not active in a repeat; [ ] = another dose, or the depositor's remark. Calls follow the shape of the dose curve; as a rule, active = well fitted curve in the direction sought with a large enough effect; inconclusive = small, poorly fitted or top-dose-only effect, or another doubt; inactive = no such curve, though single readings can be large; an effect the other way counts as inactive or inconclusive. Unless noted, % is scaled to controls: 0 for no effect and ±100 for the full control effect; potency is read from the fitted curve at half-maximal effect.

SMILES	KB-3-1 tox	TDP1 cell CPT	KB-V1 MDR tox	HT1080 IDH1KD tx	DT40 TDP1 no CPT	HT1080NT lethal
CCN(C(=O)c1cc2c(=O)oc3ccccc3c2s1)c1cccc(C(F)(F)F)c1	i	-5%	i	·	-5%	·
Cc1ccc(NC(=O)CCN2CCOCC2)cc1C	i	-10%	i	9%	14%	4%
CC1CCN(c2nc3ccc(C(=O)NCc4ccc(Cl)cc4)cc3s2)CC1	i	?	i	·	?	·
C=CC(=O)Nc1sc2c(c1C(N)=O)CCCC2	?	15µM*	?	-15%	?	-15%
Cc1oc2ncnc(N3CCOCC3)c2c1C(=O)N1CCN(c2cccc(C(F)(F)F)c2)CC1	·	?	·	·	-13%	·
O=S(=O)(c1ccc(F)cc1)N1CCN(c2nc(-c3ccccc3)nc3ccccc23)CC1	?	?	i	·	13µM*	·
CCn1c(=O)cc(OCC(=O)N2CCN(c3ccc(F)cc3)CC2)c2ccccc21	i	23µM*	i	8%	15µM*	9%
NCCCC[C@H](NC(=O)[C@@H]1CCCN1C(=O)[C@@H]1CSSC[C@H](N)C(=O)N[C@@H](Cc2ccc(O)cc2)C(=O)N[C@@H](Cc2ccccc2)C(=O)N[C@@H](CCC(N)=O)C(=O)N[C@@H](CC(N)=O)C(=O)N1)C(=O)NCC(N)=O	·	-21%	·	·	3%	·
CCC(=O)Nc1cccc(-c2nc3ccc(C)cc3o2)c1	i	0%	i	?	?	-19%
CCOC(=O)COc1c(OC)cc(Cl)cc1C1Nc2ccccc2C(=O)N1c1cccc(C)c1 (stereo not drawn)	i	?	i	-22%	26µM*	1%
CCOC(=O)c1ccc(NC(=O)CC(C)n2nc(C)cc2C)cc1 (stereo not drawn)	i	?	i	·	?	·
CCCCn1c(=NC(=O)c2cc3ccccc3o2)c(C(=O)OCC)cc2c(=O)n3ccccc3nc21	i	-19%	i	·	-1%	·
Cc1ccc(NS(=O)(=O)c2cc3[nH]c(=O)c(=O)[nH]c3cc2C)cc1N(C)C	i	0%	i	·	0%	·
Nc1nc2n[nH]nc2c(=O)[nH]1	1.5µM*!	7.3µM*	?	0.12µM*	7.3µM*	?
Cc1ccc2sc(NNC(=O)c3cc(=O)c4ccccc4o3)nc2c1C	?	29µM*	i	-22%	?	-8%
O=C(Nc1c(-c2ccccc2)nc2ccccn12)c1ccc(Br)cc1	i	?	i	·	?	·
CN(C)C(CNC(=O)c1cc(S(=O)(=O)N(C)c2ccccc2)ccc1Cl)c1ccccc1 (stereo not drawn)	?	5.8µM*	i	-8%	6.5µM*	-3%
CNC(=S)N/N=C/c1c(C)nn(-c2ccccc2)c1Cl	i	-26%	?	8.9µM*	-29%	?
CCOC(=O)c1c(NC(=O)CSc2nnc(-c3cccnc3)o2)sc(C(C)=O)c1C	i	?	i	-1%	21µM*	-1%
CCOc1ccc(-n2cc(-c3ccccc3)c3c(N4CCN(c5ccccc5OC)CC4)ncnc32)cc1	·	12µM*	·	·	16µM*	·
COc1cccc(/C=N/NC(=O)CNC(=O)c2ccncc2)c1O	i	?	i	?	?	14%
COc1ccc(OC)c(N(C)S(=O)(=O)c2ccc3c(c2)NC(=O)CC(=O)N3)c1	i	0%	?	·	-11%	·
COc1ccc(-n2c(SCc3ccccc3F)nc3c([nH]c4ccccc43)c2=O)cc1	i	?	?	·	?	·
O=C(Cn1ccn(-c2ccc(F)cc2)c(=O)c1=O)NCCc1ccccc1	·	0%	·	·	1%	·
Cc1c(C(=O)N2CCCCCC2)c(S(=O)(=O)Nc2cccc(C#N)c2)c(C)n1C	i	-23%	i	·	-27%	·
SMILES	KB-3-1 tox	TDP1 cell CPT	KB-V1 MDR tox	HT1080 IDH1KD tx	DT40 TDP1 no CPT	HT1080NT lethal
CCc1ccc(N2CCN(S(=O)(=O)CC34CCC(CC3=O)C4(C)C)CC2)cc1 (stereo not drawn)	?	-53%	?	-16%	21µM*	-1%
C=C[C@@H]1c2cc(C)ccc2N(S(=O)(=O)c2ccc(C)cc2)[C@H](c2ccc(OC(C)=O)cc2)C1(C#N)C#N	6.5µM*!	4.6µM*	7.3µM*	6.5µM*	5.8µM*	7.3µM*
CCN(CC)S(=O)(=O)c1ccc2c(c1)c(=O)c(C(=O)NCCc1ccc(OC)c(OC)c1)cn2C	i	18µM*	i	9%	?	-4%
N#Cc1cc2ccccc2nc1SCC(=O)Nc1ccc(S(=O)(=O)N2CCCC2)cc1	i	21µM*	4.1µM*	-26%	18µM*	-19%
COCCCN1CN=C(NS(=O)(=O)c2ccc(NC(C)=O)cc2)NC1	i	-2%	?	·	-13%	·
CSc1ccccc1OCc1cc(C(=O)N2CCc3[nH]cnc3C2c2ccccn2)no1 (stereo not drawn)	·	-14%	·	5%	2.9µM*	3%
Cc1cnc2c(C)cccc2c1C	i	-129%	i	·	0.22µM*	·
CNC(=S)NNC(=O)c1ccccc1Cl	i	3%	?	3%	0%	10%
Cc1ccccc1OCC(O)Cn1c(Br)nc2c1c(=O)[nH]c(=O)n2C (stereo not drawn)	i	13µM*	i	-10%	?	-1%
O=C(CNS(=O)(=O)c1ccccc1)N/N=C/c1ccccc1[N+](=O)[O-]	i	-22%	i	-16%	-22%	-15%
O=C(COC(=O)CCC(=O)c1ccc(Cl)cc1)NC1CC1	i	-10%	i	-1%	-10%	12%
